Experimental data taken from PubChem BioAssay (NCI).
This is part of a sample that, as a whole, favours compounds with a hit. Of some 83,000 tested, about 20% had one in any assay.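 Results are percent growth after 48 hours of single-concentration exposure. 100 means growth as in untreated cells, lower positive values show inhibition; negative values down to -100 show cell death.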 Active and inactive are the calls of the source. Rule for the calls: active = growth percent below 10; inactive = the rest.

Assays:
Assay in all cases: NCI-60 one-dose screen, 48 h (100 = growth as untreated, 0 = no growth, -100 = all killed)
Conditions in all cases: 10 µM unless noted
[1] = system: SK-MEL-2 melanoma
[2] = system: EKVX NSCLC
[3] = system: SN12C renal
[4] = system: UO-31 renal
[5] = system: TK-10 renal
[6] = system: ACHN renal
[7] = system: CAKI-1 renal
[8] = system: A498 renal
[9] = system: CCRF-CEM leukemia
[10] = system: MOLT-4 leukemia

Measured: growth

O=C1OC(Oc2ccccc2)(c2ccccc2)c2ccccc21 (stereo not given)
inactive: [1] 104% | [2] 133% | [3] 110% | [4] 102% | [5] 109% | [6] 102% | [7] 87.4% | [8] 79.9% | [9] 103% | [10] 76%

CN(C)CCCN=c1cc2c(=O)n(CCCN(C)C)c(=O)c3c(NCCCN(C)C)cc4c(O)n(CCCN(C)C)c(=O)c1c4c3-2
active: [1] -9.31% | [2] -18.4% | [3] 9.31% | [4] -26.6% | [5] 7.45% | [6] -41.6% | [7] 4.58% | [8] -64.8%
inactive: [9] 10.8% | [10] 25.1%

Nc1ccc2c(c1)C(=O)c1cc(Cl)c(Cl)cc1-2
inactive: [1] 95.8% | [2] 74.1% | [3] 90.8% | [4] 49.9% | [5] 113% | [6] 92.1% | [7] 70.4% | [8] 76.5% | [9] 82.8% | [10] 77.1%

O=C(O)CNC(=O)C1(N2C(=O)c3ccccc3C2=O)CCCC1
inactive: [1] 101% | [2] 104% | [3] 99% | [4] 94.1% | [5] 99.6% | [6] 108% | [7] 98.5% | [8] 100% | [9] 88.8% | [10] 101%

O=C(NCCCl)NCCN1c2nc3ccccc3cc2Sc2cc3ccccc3nc21
inactive: [1] 40.5% | [2] 54.7% | [3] 67.3% | [5] 99.2% | [6] 64.8% | [7] 248% | [8] 80.3% | [9] 20.5%
active: [4] -5.97% | [10] -9.47%

O=C(N/N=C/c1cccc([N+](=O)[O-])c1)c1ccc(Br)o1
inactive: [1] 103% | [2] 103% | [3] 142% | [5] 129% | [6] 156% | [7] 98.3% | [8] 129% | [9] 78.2% | [10] 132%
active: [4] -25.2%

Cc1ccc2c(c1)C(=O)/C(=C\Nc1ccc(C(N)=O)cc1)C(O)O2 (stereo not given)
inactive: [1] 77.4% | [2] 97.8% | [3] 136% | [4] 79.3% | [5] 120% | [6] 104% | [7] 82.3% | [8] 115% | [9] 78.3% | [10] 80.6%

COc1ccc(-c2cnc(SCC(=O)Nc3ccc(-c4nc5ccccc5s4)cc3)n2-c2ccc(OC)cc2)cc1
inactive: [1] 102% | [2] 108% | [3] 104% | [4] 91.7% | [5] 108% | [6] 111% | [7] 103% | [8] 108% | [9] 94.2% | [10] 105%

Cc1[nH]cnc1/C=C1\SC(N2CCCCC2)=NC1=O
inactive: [1] 98% | [2] 108% | [3] 98.4% | [4] 83% | [5] 109% | [6] 106% | [7] 112% | [8] 83.4% | [9] 99.3% | [10] 100%

COC(=O)C1CCN(S(=O)(=O)c2ccc(-c3ccccc3)cc2)CC1
inactive: [2] 108% | [3] 105% | [4] 97.1% | [5] 122% | [6] 110% | [7] 99.8% | [8] 125% | [9] 138% | [10] 161%
active: [1] 8.48%

CC(=O)c1ccccc1NC(=O)C(C)(c1ccccc1)c1ccccc1
active: [8] -17.9%
inactive: [1] 70% | [2] 92.7% | [3] 108% | [4] 81.7% | [5] 110% | [6] 83.7% | [7] 108% | [9] 77.4% | [10] 62%

O=C(COc1ccc(/C=C2\Oc3ccc4ccccc4c3C2=O)cc1)c1ccc([N+](=O)[O-])cc1
active: [4] 2.26% | [9] -17.2%
inactive: [1] 48.6% | [2] 100% | [3] 89.7% | [5] 117% | [6] 107% | [7] 101% | [8] 103% | [10] 20.4%

COc1ccc2c(c1)CC/C(=C\c1ccc(OCC(=O)Nc3nc4ccccc4s3)cc1)C2=O
inactive: [1] 63% | [2] 95.9% | [3] 88.3% | [4] 22.2% | [5] 112% | [6] 97.2% | [7] 79.3% | [8] 117% | [10] 71.2%
active: [9] -37%

O=C(C(=O)N1CCOCC1)c1cn(CCCn2cc(C(=O)C(=O)N3CCOCC3)c3ccccc32)c2ccccc12
active: [9] -13.1%
inactive: [1] 100% | [2] 104% | [3] 96.3% | [4] 75.3% | [5] 97.6% | [6] 100% | [7] 104% | [8] 134% | [10] 104%
